In PubChem BioAssay AID2234 (The Scripps Research Institute Molecular Screening Center, 2010):
Out of some 320,000 compounds screened, about 480 (0.15%) were called active. The list comes from a sample in which actives are over-represented; it also holds similar structures and randomly drawn compounds. Values without a mark were called inactive. No stated cut-off is given here; in the data, active means inhibition above about 33%; inactive means the rest.

target: Lytic switch protein BZLF1 (Epstein-Barr virus (strain B95-8)) (UniProt P03206); experiment: Zta-DNA interaction blockers, Epstein-Barr virus – biochemical, fluorescence polarization, single concentration, counter-screen for EBNA-1 inhibitor project, primary screen (AID 2234); conditions: ZTA-DNA binding, at 11 µM, active compounds read high
Sequence (P03206 whole entry, looked up): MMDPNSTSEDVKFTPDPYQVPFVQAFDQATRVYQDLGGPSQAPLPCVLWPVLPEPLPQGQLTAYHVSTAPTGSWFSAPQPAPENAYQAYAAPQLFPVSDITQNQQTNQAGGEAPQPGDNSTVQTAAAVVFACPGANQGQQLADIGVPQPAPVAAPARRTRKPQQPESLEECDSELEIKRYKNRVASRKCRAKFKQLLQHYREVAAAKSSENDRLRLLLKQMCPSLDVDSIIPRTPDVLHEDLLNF

| SMILES | inhibition |
| --- | --- |
| O=C(CC(NCCN1CCOCC1)C(=O)O)Nc1cccc(Cl)c1 (centres undefined) | 5.11% |
| CS(=O)(=O)Nc1cccc(C2=NN(C(=O)c3cccc(F)c3)C(c3cccs3)C2)c1 (centres undefined) | -3.98% |
| CCc1cccc(NC(=S)N(CCN(C)C)C2CCN(C(C)C)CC2)c1 | -6.22% |
| Cc1cc(OC(=O)c2ccccc2Cl)ccc1N1C(=O)CCC1=O | -5.62% |
| O=C(Cn1cc(C(=O)C2CC2)c2ccccc21)Nc1ccccc1Cl | 14.6% |
| COc1ccc(OC)c(S(=O)(=O)N2CCCC(C(=O)NCCc3ccccc3)C2)c1 (centres undefined) | -17.4% |
| CN(Cc1ccco1)S(=O)(=O)c1nnc(NC(=O)c2ccccc2)s1 | 13.9% |
| Clc1ccc(-n2nnnc2CN2CCCCC2)cc1Cl | 7.74% |
| CCC1Oc2ccccc2N(CC(=O)NCCCN2CCN(CC)CC2)C1=O (centres undefined) | -3.45% |
| O=C(CNS(=O)(=O)c1ccc2ccccc2c1)Nc1ccc(F)c(F)c1F | 15.3% |
| Cc1cc(/C=C2\SC(=O)N(C)C2=O)c(C)n1-c1cccc(C(=O)O)c1 | -5.96% |
| FC(F)(F)c1ccc2c3n(nc2c1)CCN=C3c1ccc(Cl)cc1 | 0.92% |
| CC(=O)NNC1=Nc2ccccc2N(C)C(C)C1 (centres undefined) | -9.35% |
| COc1ccc(C(=O)C2CCCN(C(=O)c3cnsn3)C2)c(C)c1 (centres undefined) | -0.75% |
| CC(=O)Nc1ccc(S(=O)(=O)N(C)c2ccc(OCC(=O)OCC(=O)N3CCCCC3)cc2)cc1 | -11.6% |
| CC(=O)Nc1ccc(S(=O)(=O)Oc2ccc(Br)cc2C(=S)N2CCOCC2)cc1 | -23.8% |
| NC(=O)C1CCN(C(=O)c2ccc3c(=O)n(Cc4cccc(Br)c4)c(=S)[nH]c3c2)CC1 | -10.6% |
| CCC(=O)Nc1ccc(C(=O)Nc2cc(C)on2)cc1 | -11.8% |
| O=C(NCC(=O)N1CCC2(CC1)NCCc1[nH]cnc12)c1ccc(Br)cc1 | -4.85% |
| COc1ccc(OC)c(NC(=O)CSc2nc(N)c(-c3ccccc3)c(=O)[nH]2)c1 | -8.96% |
| O=C(NCc1ccccc1CN1CCCC1)c1cccc(S(=O)(=O)Nc2ccc(F)cc2)c1 | 3.93% |

| SMILES | inhibition |
| --- | --- |
| CCC1CCC/C1=N\NC(=O)c1ccc(Cl)cc1 (centres undefined) | 4.98% |
| Cc1ccc(C2=NN(C(=O)CSc3nc(N)cc(N)n3)C(c3ccco3)C2)cc1 (centres undefined) | 0.17% |
| C#CCOCCOCCOCCNc1nc(N2CCN(C(=O)CCCCCCCCCCNC(=O)Cn3cc(CCCCCN)nn3)CC2)nc(N2CCN(C(=O)CCCCCCCCCCNC(=O)[C@H](CO)n3cc(CCCSC)nn3)CC2)n1 | 24.8% |
| Cc1oc(-c2ccccc2Cl)[n+]([O-])c1C | 4.54% |
| CCOC(=O)CN(C(=O)COc1nc(C)cc(C)c1C#N)c1ccc(Cl)cc1 | 3.1% |
| CC(C(=O)N(C)CC(=O)Nc1ccccc1C(F)(F)F)N1C(=O)c2ccccc2C1=O (centres undefined) | -0.42% |
| CC(C)CNC(=O)C(=O)Nc1ccc(N(C)C)cc1 | -14.2% |
| CC1=CC2=NC(=O)CC(C)(C(=O)N(CC(=O)NC(C)(C)C)Cc3ccccc3)N2C=C1 (centres undefined) | -6.91% |
| O=C(COC(=O)c1ccc(S(=O)(=O)Nc2ccccc2)cc1)NCC1CCCO1 (centres undefined) | 1.03% |
| COc1ccc(N(CC(=O)Nc2ccc(F)c(F)c2)S(=O)(=O)c2c(C)[nH]c(=O)[nH]c2=O)cc1 | 3.47% |
| CC(=O)c1nc(N2C(=O)C3CC=C(C)CC3C2=O)sc1C (centres undefined) | -6.68% |
| COc1ccc(C)cc1NC(=O)CN1c2cccc3cccc(c23)S1(=O)=O | -1.52% |
| Cc1ccc(OCC(=O)Nc2ccccc2C(=O)NC2CC2)cc1C | 1.2% |
| O=C(N/N=C/c1cccc2cccnc12)[C@H]1C[C@@H]1c1ccccc1 | -1.05% |
| CCN(CC)S(=O)(=O)c1ccc(C(=O)N2CCN(C3=NS(=O)(=O)c4ccccc43)CC2)cc1 | -8.64% |
| COc1ccc(S(=O)(=O)/N=C2\C=C(NS(=O)(=O)c3ccccc3)C(=O)c3ccccc32)cc1 | 7.31% |
| CN1CCN(Cc2nc3cc(NC(=O)COc4ccc([N+](=O)[O-])cc4)ccc3n2C)CC1 | -16.4% |
| Cc1cccc(-n2cnc(C(=O)Nc3cccnc3)c2)n1 | -4.78% |
| C#CCOCCOCCOCCNc1nc(N2CCN(C(=O)CCCCCCCCCCNC(=O)[C@H]([C@@H](C)CC)n3cc(CCCCN=C(N)N)nn3)CC2)nc(N2CCN(C(=O)CCCCCCCCCCNC(=O)[C@H](CO)n3cc(CCCSC)nn3)CC2)n1 | 134% (active) |
| COc1ccc(N2CC(NS(=O)(=O)c3ccc4ccccc4c3)CC2=O)cc1 (centres undefined) | -13.8% |
| CCSc1sc(CC)cc1C=O | 3.38% |

| SMILES | inhibition |
| --- | --- |
| CC(C)C(=O)Nc1nnc(SCC(=O)N2C(C)CCCC2C)s1 (centres undefined) | -5.72% |
| COc1ccc(-c2nonc2NC(=O)c2oc3ccc(F)cc3c2C)cc1OC | -1.66% |
| CC(NC(=S)NNS(=O)(=O)c1ccc(C(C)(C)C)cc1)c1ccccc1 (centres undefined) | -5.57% |
| O=C(Cn1c(-c2ccc(Cl)cc2)noc1=O)N1CCN(c2ccccc2F)CC1 | -6.32% |
| COC(=O)C1CCCCN1C(=O)c1ccc(OC2CCN(C(C)=O)CC2)c(OC)c1 (centres undefined) | 5.86% |
| CCn1c(C)nc2cc(C(=O)NNS(=O)(=O)c3ccc(C)cc3C)ccc21 | -11% |
| COc1ccc(N2CCN(CCNC(=O)CCN3C(=O)COc4ccccc43)CC2)cc1 | 3.46% |
| CC1(C)O[C@@H]2CC3C4C[C@H](F)C5=CC(=O)C=CC5(C)C4C(O)CC3(C)[C@]2(C(=O)CO)O1 (some centres undefined) | 3.09% |
| Cc1cc(C(=O)Nc2ccc(C)c(S(=O)(=O)N3CCOCC3)c2)c2ccccc2n1 | -3.91% |
| COC(=O)c1cc(N2CCNCC2)nc2ccccc12 | 5.41% |
| Cn1nc(C(F)(F)F)cc1-c1ccc(/C=C(\C#N)C(=O)c2cccc(C(F)(F)F)c2)s1 | 9.6% |
| COc1ccc(-c2c(C)nn3c(N4CCC(C(=O)N5CCCCC5)CC4)cc(C)nc23)cc1OC | 6.7% |
| CC[N+](C)(CC)CCC[n+]1c(-c2ccccc2)c2cc(N)ccc2c2ccc(N)cc21 | 76.6% (active) |
| Cc1ccc(C2NC(=S)NC3=C2N2CCC3CC2)cc1 (centres undefined) | -11.6% |
| CCn1c(O)c2ccc(C(=O)N=NC(=O)c3cccnc3)cc2c1O | -7.57% |
| CCOc1ccc(S(=O)(=O)Nc2ccncc2)c(C)c1C | -10.3% |
| COc1ccccc1CNC(=O)C1Cc2ccccc2C(=O)O1 (centres undefined) | -9.61% |
| CC12c3ccccc3C(c3ccccc31)C1C(=O)N(Cc3cccnc3)C(=O)C12 (centres undefined) | 5.39% |
| Cc1ccc(C2CC(c3cccc(NS(C)(=O)=O)c3)=NN2S(C)(=O)=O)cc1 (centres undefined) | 0.89% |
| CCc1cc(=O)oc2c(C)c(OCC(=O)N3CC[C@@]4(O)CCCC[C@H]4C3)ccc12 | -6.49% |
| CCCCC1N2CC3([N+](=O)[O-])CN1CC([N+](=O)[O-])(C2)C3(C)C (centres undefined) | 7.41% |

| SMILES | inhibition |
| --- | --- |
| CN(C)/C=C(\C#N)C(=O)c1cccnc1Oc1cccc(F)c1 | 1.11% |
| COc1ccccc1CNS(=O)(=O)c1c(C)[nH]c(C)c1C(=O)N1CCCCC1 | -3.2% |
| Cc1cc(C(=O)OC(C)C(=O)NC2CCCCC2C)c(C)o1 (centres undefined) | -3.44% |
| Cn1cnc2c1c(=O)n(Cc1ccccc1C#N)c(=O)n2C | 95.5% (active) |
| O=S(=O)(Nc1ccc2nc(-c3ccco3)[nH]c2c1)c1ccccc1 | -14.9% |
| COc1cc(C(=O)NNC(=O)CN2C(=O)NC3(CCCC3)C2=O)cc(OC)c1OC | 7.35% |
| CN(C)Cc1ccccc1C1(O)c2ccccc2CSc2ccccc21 (centres undefined) | -3.19% |
| COc1ccccc1-n1ccnc(SCC(=O)NC2CCCCC2)c1=O | -6.9% |
| Cc1ccc(C(=O)NCC(c2cccs2)N(C)C)cc1S(=O)(=O)N1CCOCC1 (centres undefined) | -3.98% |
| Cc1nc(-c2ccc(Cl)cc2)sc1C1(C)CC(c2ccccc2F)=NO1 (centres undefined) | 0.91% |
| CC(C)Oc1ccc(CN2CCC(n3nccc3NC(=O)c3cccnc3)CC2)cc1 | 6.96% |
| COc1cccc(NC(=O)CN2CCN(CC(=O)Nc3ccccc3Cl)CC2)c1 | 4.73% |
| O=C(Nc1ccc(F)cc1F)N1CCCN(CCOc2ccccc2)CC1 | -6.16% |
| COc1cc(NC(=S)N2CCCC(C)C2)c(OC)cc1Cl (centres undefined) | 1.82% |
| Cc1cc(C(=O)OCC(=O)Nc2ccccc2Cl)c(C)o1 | -1% |
| CCN(C(=O)COC(=O)c1cc(NS(=O)(=O)c2ccc(Cl)c([N+](=O)[O-])c2)ccc1O)C1CCCCC1 | -8.06% |
| O=C(O)c1cc(S(=O)(=O)N(Cc2ccccc2)c2ccccc2)ccc1Cl | -1.08% |
| Cc1ccccc1CSc1nnc(-c2ccccn2)n1N | -11.1% |
| COc1ccc(C2=NN(C(=O)c3ccccc3C(=O)O)C(c3ccccc3O)C2)cc1 (centres undefined) | -14.4% |
| CN1CCN(CCCNC(=O)c2ccc(/C=C3\Oc4ccccc4N(Cc4ccc(Cl)cc4)C3=O)cc2)CC1 | 45.5% (active) |
| O=C(CCn1c(=S)[nH]c2cc3c(cc2c1=O)OCO3)NCc1ccc(Cl)cc1 | 2.43% |
